Experimental findings from PubChem BioAssay AID720706 (Broad Institute, 2013) are described below.

The campaign covered roughly 350,000 compounds. About 5,500 (1.6%) were called active.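 The calls were made as follows: active = significant combined selectivity score with lowered wild-type GFP, culture density cut under 30%, mutant RFP and density less affected; inactive = any of these conditions unmet.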 Shown is part of a subset that was picked to be rich in actives.

The nature of the test: reduced GFP signal of wild-type E. coli, primary screen, bacterial rRNA inhibitor project, GFP/RFP fluorescence, OD600, single point (AID 720706). As to conditions: E. coli WT GFP vs humanized-ribosome RFP mutants, 24 h; GFP signal change (wild-type ribosome): stronger effect = lower value, DMSO median 0, no signal -100; OD600 change: measured here: OD600 growth, DMSO median 0, no signal -100; RFP signal change: measured here: RFP humanized mutant strains, DMSO median 0, no signal -100, concentration not given here.
`COc1ccc(CNS(=O)(=O)c2ccc(-c3cnc(C4CC4)o3)cc2)cc1`: the GFP signal change (wild-type ribosome) was -6.21% (inactive), the OD600 change was -8.89% and the RFP signal change is -0.493%.

Take `O=[N+]([O-])c1cccc(/C=N/Nc2ncc(Br)cn2)c1`: the GFP signal change (wild-type ribosome) was 14.8% (inactive), the OD600 change worked out at 23.4% and the RFP signal change was 1.61%.

For `O=C(O)CSCC(=O)Nc1ccc(C(F)(F)F)cc1`, the GFP signal change (wild-type ribosome) was 9.65% (inactive), the OD600 change is 10.9% and the RFP signal change was 3.37%.

Consider `CN1CCCCN2[C@H](CO)[C@H](c3ccc(-c4ccc(F)cc4)cc3)[C@@H]2C1`, for which the GFP signal change (wild-type ribosome) was 3.95% (inactive), the OD600 change was 2.06% and the RFP signal change was -2.51%.

With `CC(=O)C12CC(C)=C(C)CC1CC1C3CCC4=CC(=O)CCC4(C)C3CCC12C` (stereo not given), the GFP signal change (wild-type ribosome) was -17.6% (active), the OD600 change is 7.85% and the RFP signal change was determined as 5.44%.

On to `CCc1nc2ccccc2c(C(=O)NCc2ccc(OC)cc2)c1C`, for which the GFP signal change (wild-type ribosome) was -3.42% (inactive), the OD600 change is -5.87% and the RFP signal change was -3.53%.

Turning to `CCCN1[C@H](C(=O)N[C@H](C)c2ccccc2)[C@@H](CO)[C@@H]2Cn3c(ccc(-c4ccccc4)c3=O)[C@@H]21`, the GFP signal change (wild-type ribosome) is -1.92% (inactive), the OD600 change is -37.1% and the RFP signal change was 14.2%.

`C[C@@H]1CCCCO[C@H](CN(C)C(=O)NC2CCCCC2)[C@H](C)CN([C@@H](C)CO)C(=O)c2cc(NC(=O)C3CCCCC3)ccc2O1`: the GFP signal change (wild-type ribosome) is -5.13% (inactive), the OD600 change turned out to be -0.493% and the RFP signal change came out at -3.14%.

For `Nc1ccn([C@@H]2O[C@H](C(=O)N[C@H]3CCCCNC3=O)[C@@H](O)[C@H]2O)c(=O)n1`, the GFP signal change (wild-type ribosome) is 23% (inactive), the OD600 change was 2.48% and the RFP signal change was 2.71%.

Consider `O=C(c1ccncc1)N1CC(=O)N2[C@H](C1)[C@@H](c1ccc(C#CCC3CCCC3)cc1)[C@@H]2CO`, for which the GFP signal change (wild-type ribosome) was -32.1% (inactive), the OD600 change came out at -56.8% and the RFP signal change was determined as 7.12%.

Turning to `CCc1cccc(NC(=O)CCNS(=O)(=O)c2cccc3nonc23)c1`, the GFP signal change (wild-type ribosome) is -13.3% (inactive), the OD600 change was -12.7% and the RFP signal change turned out to be 18.6%.

Turning to `CN1c2ccc(Br)cc2[C@@H]2[C@@H](CCN2C(=O)C2CCCC2)[C@H]1CO`, the GFP signal change (wild-type ribosome) is -37% (inactive), the OD600 change is -68.3% and the RFP signal change was 0.745%.

Take `Cc1ccc(S(=O)(=O)N(C)C[C@@H]2Oc3ccc(NS(=O)(=O)c4cn(C)cn4)cc3C(=O)N([C@@H](C)CO)C[C@H]2C)cc1`: the GFP signal change (wild-type ribosome) is 0.239% (inactive), the OD600 change was -1.14% and the RFP signal change was 0.319%.

Take `CCOC(=O)c1ccn(S(=O)(=O)c2ccc(C)cc2)c1-c1ccccc1`: the GFP signal change (wild-type ribosome) is -4.05% (inactive), the OD600 change turned out to be -26.5% and the RFP signal change was -5.7%.

Turning to `COc1ccc(CNC(=O)C[C@@H]2C=C[C@@H](NC(=O)c3ccc4c(c3)OCO4)[C@@H](CO)O2)cc1`, the GFP signal change (wild-type ribosome) is 3.42% (inactive), the OD600 change amounted to 5.74% and the RFP signal change was found to be -0.879%.

As for `CCCNC(=O)N1[C@H](CO)[C@@H]2c3ccccc3N(C(=O)C3CC3)C[C@@H]21`, the GFP signal change (wild-type ribosome) was 6.32% (inactive), the OD600 change amounted to 5.65% and the RFP signal change was 0.0995%.

As for `Cc1ccc(S(=O)(=O)N2CCN(C(=O)c3cccs3)CC2)cc1`, the GFP signal change (wild-type ribosome) was 0.592% (inactive), the OD600 change was determined as -2.53% and the RFP signal change was -0.742%.

`Cc1nn(C(C)(C)C)c(OC(=O)CC(C)C)c1S(=O)(=O)c1ccccc1`: the GFP signal change (wild-type ribosome) is -21.5% (active), the OD600 change is -14.2% and the RFP signal change was determined as -1.55%.

In the case of `COc1ccc(S(=O)(=O)Nc2ccc3c(c2)CC(=O)N([C@@H](C)CO)C[C@@H](C)[C@@H](CN(C)Cc2ccc(C(=O)Nc4ccccc4N)cc2)O3)cc1`, the GFP signal change (wild-type ribosome) was -5.01% (inactive), the OD600 change came to -12% and the RFP signal change is 2.02%.

As for `CC(C)NC(=O)N1CCCCN2[C@H](CO)[C@H](c3ccc(C#C[C@H](C)O)cc3)[C@H]2C1`, the GFP signal change (wild-type ribosome) is 5.37% (inactive), the OD600 change is 11.9% and the RFP signal change is 2.67%.

In the case of `O=C(Cc1cccs1)N/N=C/c1ccc(OCc2ccccc2)cc1`, the GFP signal change (wild-type ribosome) is 6.88% (inactive), the OD600 change was -2.65% and the RFP signal change is -8.12%.

Take `COc1ccc(-n2cc(CN(C)Cc3n[nH]c(=O)[nH]3)c(-c3cccc(F)c3)n2)cc1`: the GFP signal change (wild-type ribosome) is -10.8% (inactive), the OD600 change was determined as -14.6% and the RFP signal change was -0.58%.

As for `CCCCN1CC(C)(C)[C@H](CC(=O)Nc2ccc(Br)cc2)C1=O`, the GFP signal change (wild-type ribosome) was -12.6% (inactive), the OD600 change came out at -27.4% and the RFP signal change was -4.18%.

`COc1ccc(C2=NN(C(=O)c3cccnc3)C(c3ccccc3)C2)cc1` (stereo not given): the GFP signal change (wild-type ribosome) was -23.4% (active), the OD600 change is 3.3% and the RFP signal change is 3.54%.

Consider `COc1ccc2c3c([nH]c2c1)[C@H](CO)N(C(=O)C1CCC1)CC31CCN(Cc2cccc(F)c2)CC1`, for which the GFP signal change (wild-type ribosome) was -1.74% (inactive), the OD600 change is -5.93% and the RFP signal change is 3.15%.

For the molecule `Cc1nnc(SCC(=O)Nc2cccc(N)c2)n1-c1ccccc1`, the GFP signal change (wild-type ribosome) is 6.38% (inactive), the OD600 change stood at 12% and the RFP signal change was 4.46%.

As to `CCCN(CC1CC1)C(=S)NC(=O)c1ccccc1Br`, the GFP signal change (wild-type ribosome) is -22.1% (active), the OD600 change was -12% and the RFP signal change was -8.89%.

As to `Cc1nc(-c2ccc([N+](=O)[O-])cc2)c(-c2ccccc2)o1`, the GFP signal change (wild-type ribosome) was -32% (active), the OD600 change is -14.4% and the RFP signal change was determined as 13.4%.

`Cc1nn(-c2ccccc2)c(Cl)c1/C=N/NC(=O)c1nn(C)cc1[N+](=O)[O-]`: the GFP signal change (wild-type ribosome) was -30.3% (active), the OD600 change is 4.85% and the RFP signal change is 0.73%.

Consider `O=S(=O)([N-]c1nc2ccccc2nc1-[n+]1ccc(Cc2ccccc2)cc1)c1ccc(Br)s1`, for which the GFP signal change (wild-type ribosome) was -29.2% (active), the OD600 change is -18.6% and the RFP signal change is -0.481%.
